# About 83,000 compounds went through this panel and 20% of them were active in at least one assay; those are over-represented in the sample as a whole.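 Activity criterion: percent growth below 10, measured after cells in 96-well plates were exposed to a single compound concentration for 48 hours.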 The source made the active and inactive calls.
# Tested on: MDA-MB-468 breast
# Experiment: NCI-60 one-dose screen, 48 h (100 = growth as untreated, 0 = no growth, -100 = all killed)
# Conditions: 10 µM unless noted
row,Structure (SMILES),growth
1,O=C1C=CC(=Nc2cc(Br)c(O)c(Br)c2)C=C1,51.4% (inactive)
2,C=C1C(=O)O[C@H]2[C@H]1CC/C(C(=O)NCCCCCNC(=O)/C1=C/CC[C@@]3(C)O[C@H]3[C@H]3OC(=O)C(=C)[C@@H]3CC1)=C\CC[C@@]1(C)O[C@@H]21,94.9% (inactive)
3,CC(=O)Nc1ccc(C(=O)Nc2cc(-c3ccccc3)ccc2N)cc1,110% (inactive)

# From PubChem BioAssay (NCI)
